Measurements taken from paper PMC7862700, “An all-to-all approach to the identification of sequence-specific readers for epigenetic DNA modifications on cytosine”.

Tests used:
Experiment in all cases: DAPPL (digital affinity profiling via proximity ligation, sequencing); 10 mM Tris-HCl pH 7.5, 50 mM NaCl, 1 mM DTT, 4% glycerol, room temperature, 30 min; GST-TFs on glutathione beads, 16-mer random dsDNA library, 0.1% formaldehyde crosslink after washing; high values mean tight binding
Conditions in all cases: protein: recombinant; tags: N-terminal GST; dsDNA, one strand shown
ETV2 = biological target: T1, ETV2 (Homo sapiens, UniProt O00321 1-342)
T1 sequence: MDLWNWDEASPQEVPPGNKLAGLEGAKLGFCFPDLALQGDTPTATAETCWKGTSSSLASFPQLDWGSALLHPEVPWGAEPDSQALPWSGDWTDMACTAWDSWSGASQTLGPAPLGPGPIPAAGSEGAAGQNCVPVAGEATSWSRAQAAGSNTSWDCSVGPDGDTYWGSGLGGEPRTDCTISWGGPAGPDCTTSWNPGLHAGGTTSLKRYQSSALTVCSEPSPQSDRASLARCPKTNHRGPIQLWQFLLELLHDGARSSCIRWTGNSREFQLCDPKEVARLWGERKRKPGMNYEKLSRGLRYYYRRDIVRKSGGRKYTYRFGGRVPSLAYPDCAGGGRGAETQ
In short: (§1)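 Sequencing on an Illumina NextSeq500 followed washing, crosslinking with 0.1% formaldehyde, proximity ligation (BsaI/T4 ligase, 1 h, 37 °C) and PCR amplification of pools that had been incubated for 30 min at room temperature with 200 nmole of a random double-stranded 16-mer DNA library in Tris/NaCl/DTT/glycerol buffer. Each pool held DNA-barcoded human transcription factors, expressed in yeast as GST fusions and captured on glutathione beads, plus a tag-only sample. Binding signal is a hexamer's read frequency for a factor divided by its frequency in the tag-only sample.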

ELF3 = biological target: T2, ELF3 (Homo sapiens, UniProt P78545 1-371)
T2 sequence: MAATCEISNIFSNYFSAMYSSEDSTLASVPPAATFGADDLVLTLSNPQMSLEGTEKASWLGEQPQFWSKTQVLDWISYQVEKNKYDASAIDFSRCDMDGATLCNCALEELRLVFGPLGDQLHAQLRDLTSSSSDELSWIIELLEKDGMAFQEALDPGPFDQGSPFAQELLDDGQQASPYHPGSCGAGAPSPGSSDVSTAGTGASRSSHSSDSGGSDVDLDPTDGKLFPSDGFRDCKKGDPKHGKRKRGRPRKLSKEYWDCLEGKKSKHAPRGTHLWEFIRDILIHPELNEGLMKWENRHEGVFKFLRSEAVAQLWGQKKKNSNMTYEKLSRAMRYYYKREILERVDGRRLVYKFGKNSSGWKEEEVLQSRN
In short: as §1

ETV1 = ETV1 (Homo sapiens, UniProt P50549 1-477)
ETV1, sequence (P50549 whole entry): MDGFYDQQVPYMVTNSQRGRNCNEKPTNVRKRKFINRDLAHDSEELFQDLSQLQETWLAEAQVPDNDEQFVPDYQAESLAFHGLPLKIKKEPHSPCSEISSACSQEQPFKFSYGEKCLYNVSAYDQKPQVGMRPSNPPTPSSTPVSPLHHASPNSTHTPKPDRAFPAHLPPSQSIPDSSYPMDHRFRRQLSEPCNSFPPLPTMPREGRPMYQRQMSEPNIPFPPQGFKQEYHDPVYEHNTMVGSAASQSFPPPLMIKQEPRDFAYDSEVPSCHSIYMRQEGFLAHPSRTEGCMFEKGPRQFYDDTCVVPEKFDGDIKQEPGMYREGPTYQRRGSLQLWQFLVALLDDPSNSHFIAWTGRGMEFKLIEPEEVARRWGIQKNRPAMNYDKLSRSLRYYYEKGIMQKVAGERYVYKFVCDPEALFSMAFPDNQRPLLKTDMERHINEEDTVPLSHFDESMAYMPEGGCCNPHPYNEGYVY
In short: as §1

ERF = biological target: T3, ERF (Homo sapiens, UniProt P50548 1-548)
T3 sequence: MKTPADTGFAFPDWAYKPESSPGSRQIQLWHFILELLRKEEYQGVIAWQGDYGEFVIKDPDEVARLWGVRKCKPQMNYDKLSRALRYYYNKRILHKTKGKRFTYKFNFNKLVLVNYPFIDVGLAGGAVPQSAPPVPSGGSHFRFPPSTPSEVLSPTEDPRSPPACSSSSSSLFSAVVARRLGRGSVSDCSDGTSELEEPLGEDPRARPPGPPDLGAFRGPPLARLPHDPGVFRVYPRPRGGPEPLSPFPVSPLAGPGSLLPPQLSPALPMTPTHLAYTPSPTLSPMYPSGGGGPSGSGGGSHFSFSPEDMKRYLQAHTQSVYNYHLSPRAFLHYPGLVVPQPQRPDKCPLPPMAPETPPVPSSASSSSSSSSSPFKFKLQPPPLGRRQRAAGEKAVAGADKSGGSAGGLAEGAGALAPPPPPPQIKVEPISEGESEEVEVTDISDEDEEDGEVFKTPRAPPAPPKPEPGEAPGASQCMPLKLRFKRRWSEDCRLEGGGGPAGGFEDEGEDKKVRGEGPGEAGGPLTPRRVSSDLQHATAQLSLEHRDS
In short: as §1

ETV3L = biological target: T4, ETV3L (Homo sapiens, UniProt Q6ZN32 1-361)
T4 sequence: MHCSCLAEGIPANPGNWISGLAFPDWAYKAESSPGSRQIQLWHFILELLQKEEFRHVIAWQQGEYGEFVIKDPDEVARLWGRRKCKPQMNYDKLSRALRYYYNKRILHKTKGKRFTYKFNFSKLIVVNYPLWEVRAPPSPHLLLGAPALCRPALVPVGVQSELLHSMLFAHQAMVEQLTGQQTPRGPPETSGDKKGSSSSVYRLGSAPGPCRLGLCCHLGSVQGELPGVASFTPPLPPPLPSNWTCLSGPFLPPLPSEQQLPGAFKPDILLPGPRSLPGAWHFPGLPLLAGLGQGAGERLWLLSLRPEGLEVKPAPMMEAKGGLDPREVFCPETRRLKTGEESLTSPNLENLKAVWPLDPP
In short: as §1

ETS2 = biological target: T5, ETS2 (Homo sapiens, UniProt P15036 1-469)
T5 sequence: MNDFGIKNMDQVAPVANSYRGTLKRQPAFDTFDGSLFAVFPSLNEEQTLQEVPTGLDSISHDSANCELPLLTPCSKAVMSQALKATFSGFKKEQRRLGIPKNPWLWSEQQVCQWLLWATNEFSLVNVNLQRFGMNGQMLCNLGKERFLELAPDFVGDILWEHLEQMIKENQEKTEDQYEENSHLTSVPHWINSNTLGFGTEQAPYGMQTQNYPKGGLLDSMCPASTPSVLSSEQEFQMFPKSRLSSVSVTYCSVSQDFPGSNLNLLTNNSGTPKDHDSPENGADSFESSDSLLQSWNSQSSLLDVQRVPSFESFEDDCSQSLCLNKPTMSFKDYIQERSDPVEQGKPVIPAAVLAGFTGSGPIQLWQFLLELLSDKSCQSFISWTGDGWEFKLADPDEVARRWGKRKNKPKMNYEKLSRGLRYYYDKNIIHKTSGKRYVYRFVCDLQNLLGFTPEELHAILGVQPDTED
In short: as §1

SPDEF = biological target: T6, SPDEF (Homo sapiens, UniProt O95238 1-335)
T6 sequence: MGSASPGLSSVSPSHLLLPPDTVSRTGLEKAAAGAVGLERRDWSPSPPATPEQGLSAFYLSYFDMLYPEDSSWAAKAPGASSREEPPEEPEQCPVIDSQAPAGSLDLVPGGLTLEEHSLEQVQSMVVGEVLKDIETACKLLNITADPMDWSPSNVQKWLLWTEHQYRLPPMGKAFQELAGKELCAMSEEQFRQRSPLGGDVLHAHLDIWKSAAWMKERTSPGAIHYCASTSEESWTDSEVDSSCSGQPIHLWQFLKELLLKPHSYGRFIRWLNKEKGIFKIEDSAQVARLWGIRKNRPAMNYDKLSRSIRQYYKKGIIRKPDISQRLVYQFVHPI
In short: as §1

ETV7 = biological target: T7, ETV7 (Homo sapiens, UniProt Q9Y603 1-341)
T7 sequence: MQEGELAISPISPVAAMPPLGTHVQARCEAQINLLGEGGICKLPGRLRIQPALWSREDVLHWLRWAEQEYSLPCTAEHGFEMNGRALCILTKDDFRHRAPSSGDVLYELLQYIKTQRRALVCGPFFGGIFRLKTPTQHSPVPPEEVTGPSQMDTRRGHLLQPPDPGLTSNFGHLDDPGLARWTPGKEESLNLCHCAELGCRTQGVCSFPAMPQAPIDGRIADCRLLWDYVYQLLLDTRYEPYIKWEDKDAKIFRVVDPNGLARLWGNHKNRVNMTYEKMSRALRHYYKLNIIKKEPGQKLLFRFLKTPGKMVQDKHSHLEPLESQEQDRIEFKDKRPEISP
In short: as §1

ETV3 = biological target: T8, ETV3 (Homo sapiens, UniProt P41162-2 1-143)
T8 sequence: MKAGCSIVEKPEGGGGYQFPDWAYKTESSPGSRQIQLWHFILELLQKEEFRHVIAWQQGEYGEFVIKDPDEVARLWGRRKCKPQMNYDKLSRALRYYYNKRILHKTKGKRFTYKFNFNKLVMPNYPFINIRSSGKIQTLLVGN
In short: as §1

ETV6 = ETV6 (Homo sapiens, UniProt P41212 1-452)
ETV6, sequence (P41212 whole entry): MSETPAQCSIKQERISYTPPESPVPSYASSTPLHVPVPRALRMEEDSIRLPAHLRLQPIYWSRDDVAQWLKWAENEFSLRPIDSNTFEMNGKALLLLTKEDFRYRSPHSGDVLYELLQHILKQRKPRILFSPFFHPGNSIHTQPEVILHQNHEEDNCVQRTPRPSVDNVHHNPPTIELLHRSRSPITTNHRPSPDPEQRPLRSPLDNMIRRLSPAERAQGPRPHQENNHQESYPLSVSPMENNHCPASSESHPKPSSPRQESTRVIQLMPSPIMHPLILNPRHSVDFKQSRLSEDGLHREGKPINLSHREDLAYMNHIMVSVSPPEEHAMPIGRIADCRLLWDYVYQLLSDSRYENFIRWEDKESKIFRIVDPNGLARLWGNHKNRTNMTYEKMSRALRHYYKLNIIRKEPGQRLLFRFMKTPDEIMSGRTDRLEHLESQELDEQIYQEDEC
In short: as §1

With ATGCCA the binding signal (ETV2) was 1.06 fold enrichment (6-mer frequency, TF over GST control), the binding signal (ELF3) was 1.09 fold enrichment (6-mer frequency, TF over GST control) and the binding signal (ETV1) was 1.02 fold enrichment (6-mer frequency, TF over GST control). For the same sequence, the binding signal (ERF) was 1 fold enrichment (6-mer frequency, TF over GST control), the binding signal (ETV3L) was 1.02 fold enrichment (6-mer frequency, TF over GST control) and the binding signal (ETS2) was 1.03 fold enrichment (6-mer frequency, TF over GST control). For the same sequence, the binding signal (SPDEF) was 1.04 fold enrichment (6-mer frequency, TF over GST control), the binding signal (ETV7) was 1.08 fold enrichment (6-mer frequency, TF over GST control) and the binding signal (ETV3) was 1.13 fold enrichment (6-mer frequency, TF over GST control). For the same sequence, the binding signal (ETV6) was 1.05 fold enrichment (6-mer frequency, TF over GST control).
